TDP1 cell CPT: DT40-hTDP1 cell growth loss with CPT; AID 686979; actives 12% (n = 420,000); Potency, µM (doses to about 46.2 µM), actives largely listed as inhibitors; chicken DT40 Tdp1-/-;hTDP1 cells + 20 nM CPT, ATP luminescence, 48 h; also: nearly all actives have a fitted effect of over 55% in size
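Chicken DT40 Tdp1-/- cells stably complemented with human TDP1 were seeded at 400 cells/well in medium containing 20 nM camptothecin, exposed to pin-transferred compounds, and grown at 37 °C for at least 48 hr. Viability was read as ATP luminescence.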
IL1B secr inh: inhibitors of inflammasome signaling (IL-1 beta secretion). THP-1 LPS/ATP IL-1B secretion, AlphaLISA, 16 h; stronger effect = lower value. activity change, % at 57.5 µM. actives 4.7% (n = 360,000); in the data active = activity change below about -50%; inconclusive = mostly about -30% to -49%
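Secreted IL-1B measured by AlphaLISA bead assay after 16 h compound exposure of THP-1 cells; compounds (final up to 57.5 uM) added 1 h before LPS (250 ng/mL) and ATP (1.25 mM) stimulation; lower signal means less secretion.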
HT1080-NT tox: kills 2HG-producing HT-1080-NT fibrosarcoma cells; HT-1080-NT fibrosarcoma viability, CellTiter-Glo ATP luminescence, 48 h; Potency, µM (titrated, usually from 46.1 µM), usual class: cytotoxic; actives 1.6% (n = 360,000); AID 686970;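 also: NT is the 2HG producing partner of a matched IDH1 knockdown line; nearly all actives have a fitted effect of over 55% in size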
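Viability by CellTiter-Glo luminescence after 48 h compound exposure at 37C of HT-1080-NT cells (750/well, RPMI, 5% FBS). % activity scaled between DMSO wells and medium-only wells, then curve-fitted and categorized by curve class.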
HT1080 IDH1KD tx: toxicity to HT-1080 IDH1 knockdown cells (counter line). HT-1080 IDH1 knockdown viability, ATP luminescence, 48 h. Potency, µM (doses to about 46.1 µM), usual class: cytotoxic. actives 2% (n = 360,000)
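Viability of IDH1-knockdown HT-1080 fibrosarcoma cells was assessed by CellTiter-Glo after 48 h at 37 °C with titrated compound; concentration-effect curves were classified by fit quality and response size.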
DT40 TDP1 no CPT: qHTS for Inhibitors of human tyrosyl-DNA phosphodiesterase 1 (TDP1): qHTS in cells in absence of CPT. actives 15% (n = 420,000). DT40 Tdp1-/- hTDP1 cells, no CPT, ATP luminescence, 48 h. Potency, µM (top dose mostly 46.2 µM), most hits filed as inhibitors. AID 686978, 2013; also: nearly all actives have a fitted effect of over 55% in size
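Cells were dispensed at 400 per well, compounds added by pin tool, plates incubated ≥48 hr at 37 °C, then CellTiter-Glo added for 30 min at room temperature before luminescence reading. Line: DT40 Tdp1-/- complemented with hTDP1; camptothecin omitted.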
12-LOX inh: blocks human arachidonate 12S-lipoxygenase; P18054; purified 12hLO, xylenol orange hydroperoxide absorbance; Potency, µM (highest dose often 108 µM), hits mostly inhibitors; actives 1.1% (n = 580,000)
Target sequence (P18054 whole entry, looked up): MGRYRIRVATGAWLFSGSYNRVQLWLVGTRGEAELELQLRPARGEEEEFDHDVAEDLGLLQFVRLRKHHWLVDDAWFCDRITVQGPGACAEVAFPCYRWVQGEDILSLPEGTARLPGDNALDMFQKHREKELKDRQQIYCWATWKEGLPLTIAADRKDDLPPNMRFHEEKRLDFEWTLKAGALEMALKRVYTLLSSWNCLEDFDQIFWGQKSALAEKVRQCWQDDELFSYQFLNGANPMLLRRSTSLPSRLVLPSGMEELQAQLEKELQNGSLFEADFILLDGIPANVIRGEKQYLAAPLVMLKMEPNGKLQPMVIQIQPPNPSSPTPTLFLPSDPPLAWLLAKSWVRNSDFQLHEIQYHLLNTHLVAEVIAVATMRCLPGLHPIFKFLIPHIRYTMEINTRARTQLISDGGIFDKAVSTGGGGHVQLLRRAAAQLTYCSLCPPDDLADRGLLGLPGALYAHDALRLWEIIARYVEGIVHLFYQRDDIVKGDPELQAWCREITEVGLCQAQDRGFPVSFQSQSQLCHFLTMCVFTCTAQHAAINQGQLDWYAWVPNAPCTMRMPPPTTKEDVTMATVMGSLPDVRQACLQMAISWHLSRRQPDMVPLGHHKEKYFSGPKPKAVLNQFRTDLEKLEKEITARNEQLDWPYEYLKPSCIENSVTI
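Purified human 12hLO at 150 nM in 25 mM Hepes, 0.01% Triton X-100, pH 7.0, preincubated 15 min at room temperature with compound. Reaction started with 40 uM arachidonic acid, 30 min at room temperature. Hydroperoxide measured by Fe-xylenol orange, 573/405 nm absorbance ratio.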
A number is an active result; – = inactive; ? = inconclusive; · = not tested or not shown; [ ] = another dose, or the depositor's remark. This is one part of a sample in which hits are shown more often than they occur. Unless noted, calls follow the shape of the dose curve; as a rule, active = well fitted curve in the direction sought with a large enough effect; inconclusive = small, poorly fitted or top-dose-only effect, or another doubt; inactive = no such curve, though single readings can be large; an effect the other way counts as inactive or inconclusive.

SMILES	TDP1 cell CPT	IL1B secr inh	HT1080-NT tox	HT1080 IDH1KD tx	DT40 TDP1 no CPT	12-LOX inh
Cc1cc2cc(NC(=O)c3cccc(C(N)=O)c3)ccc2[nH]1	·	·	·	·	·	–
CCOC(=O)c1sc(NC(=O)c2cc(Cl)ccc2F)nc1C	·	·	·	·	·	–
CCOc1ccc(S(=O)(=O)NCc2cccnc2)cc1NC(=O)c1ccccc1	–	–	?	–	–	–
C=CCOC(=O)C1=C(C)NC(SCC(=O)Nc2ccc(C)c(Cl)c2)=C(C#N)C1c1ccco1 (stereo unspecified)	?	–	18µM	16µM	29µM	?
CC(=O)c1ccc(NS(=O)(=O)c2cc(-c3cnc(C4CC4)o3)ccc2C)cc1	13µM	–	21µM	?	?	–
CC(Sc1nc(-c2ccco2)nc2ccccc12)C(=O)N(C)C (stereo unspecified)	·	·	·	·	·	–
O=[N+]([O-])c1ccccc1C=NNC(=S)NN=Cc1ccccc1[N+](=O)[O-]	6.51µM	–	?	?	3.26µM	?
CCOc1ccccc1CNC(=O)c1ccc(CN2C(=O)NC3(CCOCC3)C2=O)cc1	·	·	·	·	·	–
Cc1cccc(-c2nc3cc(NC(=O)c4ccccc4F)ccc3o2)c1	·	·	·	·	·	–
COc1ccc(C(=O)N2CCC3(CC2)NC(=O)N(Cc2ccc(F)cc2)C3=O)c(C)c1	·	·	·	·	·	–
O=C(c1nn(-c2ccccc2)c(=O)c2ccccc12)N1CCN(CCN2CCCC2)CC1	·	·	·	·	·	–
COc1ccc(Cc2cnc(NC(=O)c3cc(=O)c4cc(C)ccc4o3)s2)cc1	·	·	·	·	·	–
CCCN1CC(Oc2cccc(C(=O)N3CCOCC3)c2)C1	·	·	·	·	·	–
CCc1ccc(NC(=O)CCCc2nnc3n(CC(C)C)c(=O)c4sccc4n23)cc1	21µM	·	·	·	23µM	–
CCOC(=O)Cn1nc(-c2ccccc2)c2cnc3ccc(OCC)cc3c21	13µM	·	·	·	21µM	–
CCOc1ccccc1NC(=O)C1CCCN1S(=O)(=O)c1ccccc1C(F)(F)F (stereo unspecified)	20.6µM	–	–	–	20.6µM	–
Cc1ccc(-c2nc(NC(=O)c3cc(C)on3)sc2C)cc1	·	·	·	·	·	–
O=C(Nc1cccnc1)Nc1ccc(F)c(Cl)c1	–	–	–	–	?	–
COC(=O)C1=C(C)NC(=O)/C1=C\c1cc(C)n(-c2cc(C)cc(C)c2)c1C	?	-59.6	–	?	?	39.8µM
O=C(CCCSc1nc2ccccc2[nH]1)NC1CCCCC1	?	–	–	–	29.1µM	–
Cc1cc(C)cc(-n2ccn3c(SCC(=O)c4ccc(Br)cc4)nnc3c2=O)c1	·	·	·	·	·	–
Cn1c(Cl)c(C(=O)Nc2ccc(Cl)cc2)c2ccccc21	?	–	–	–	16.4µM	–
Cc1cc(OC(C)C(=O)N2CCC(c3nc4ccccc4o3)CC2)ccc1Cl (stereo unspecified)	23µM	·	·	·	15µM	–
CC1CCN(S(=O)(=O)c2ccc(C(=O)Nc3nnc(-c4ccccn4)o3)cc2)CC1	?	–	–	–	?	–
N#Cc1cccc(OCc2ccc(C#N)cc2F)c1	·	·	·	·	·	–
SMILES	TDP1 cell CPT	IL1B secr inh	HT1080-NT tox	HT1080 IDH1KD tx	DT40 TDP1 no CPT	12-LOX inh
N#Cc1c(NC(=O)CSc2ncn[nH]2)sc2c1CCCC2	?	–	–	–	?	–
O=C1N(Cc2cccc(Cl)c2)C[C@@H]2C[C@@H](c3cccc4cccnc34)N3CCC[C@@]123	?	–	?	?	?	–
COc1ccc(C(=O)CC(=O)C(=O)Nc2cc(OC)ccc2OC)cc1	–	–	–	–	?	–
CCOc1cc(NC(=O)C2CC2)c(OCC)cc1NC(=O)c1cccc(F)c1	–	–	–	–	–	–
Cc1c(OC(C)C(=O)NCc2ccccn2)ccc2c3c(c(=O)oc12)CCCC3 (stereo unspecified)	13µM	–	–	–	?	–
O=C(COC(=O)COc1ccc2ccccc2c1)NC1CCCc2ccccc21 (stereo unspecified)	–	–	–	–	–	–
CCCC(C)C(=O)Nc1ncc(S(=O)(=O)c2ccc([N+](=O)[O-])cc2)s1 (stereo unspecified)	15µM	–	–	–	?	–
Cc1ccc(C)c(N2CCN(c3ccc4cc(S(=O)(=O)N5CCCCC5)ccc4n3)CC2)c1	?	–	–	–	?	?
c1ccc(COc2ncnc3c2ncn3CCCNC2CCN(Cc3ccccc3)CC2)cc1	7.31µM	?	23.1µM	18.4µM	4.11µM	–
COCc1c(C(=O)N2CCN(c3ccccc3C)CC2)oc2ccccc12	21µM	–	–	–	?	–
O=S(=O)(c1ccc(Oc2ccc3ccccc3c2)nc1)N1CCCCC1	·	·	·	·	·	–
O=S(=O)(NCc1nc2cccnc2n1Cc1ccccc1Cl)c1ccc2c(c1)CCCC2	?	·	·	·	16.4µM	–
Cc1ccc(CN2CC(=O)N3[C@H]4c5cc(C)ccc5OC[C@@H]4[C@H](c4ccccc4)[C@]3(C)C2=O)cc1	?	–	–	–	?	–
COc1cccc(NC(=O)Cn2c(=O)n(CCCCC(=O)NCc3ccccc3Cl)c(=O)c3ccccc32)c1	?	·	·	·	18µM	–
CCCC(=O)c1ccc(N2CCCCCC2)c(F)c1	?	–	–	–[9.24 µM]	23.1µM	–
CC(C)=CCC/C(C)=C/CNC(=O)C[C@H]1C[C@H](C(=O)N2CCCCC2)[C@@]2(CCc3ccccc3)c3[nH]c4cc(CCC(=O)N(C)C)ccc4c3CCN2C1=O	10.3µM	-68.5	–	–	8.2µM	–
CC(C)OCCCn1c(SCC(N)=O)nc2c(sc3ccccc32)c1=O	20.6µM	·	·	·	?	–
CO[C@H]1C[C@@H]2CC[C@@H](C)[C@@](O)(O2)C(=O)C(=O)N2CCCC[C@H]2C(=O)O[C@H]([C@H](C)C[C@@H]2CC[C@@H](O)[C@H](OC)C2)CC(=O)[C@H](C)C=C(C)[C@@H](O)[C@@H](OC)C(=O)[C@H](C)C[C@H](C)/C=C/C=CC=C1C	0.0024µM	·	·	·	0.0047µM	·
CC1(C)CC2CC(C)(CN2S(=O)(=O)c2ccccc2[N+](=O)[O-])C1 (stereo unspecified)	21µM	–	–	–	21µM	–
CCCNC(=O)NNC(=O)C(C)Oc1cccc(C(F)(F)F)c1 (stereo unspecified)	·	·	·	·	·	–
COc1cccc(/C=N/NC(=O)c2[nH]nc3c2CCc2ccccc2-3)c1	4.1µM	·	3.7µM	2.1µM	4.1µM	–
COc1ccc(NC(=O)CN2C(=O)NC3(CCOCC3)C2=O)cc1OC	·	·	·	·	·	–
Cc1cccc(N2CCN(C(=O)C(C)n3nc(C)n4c(cc5occc54)c3=O)CC2)c1C (stereo unspecified)	?	–	–	–	18.4µM	?
Cc1ccc(S(=O)(=O)N(CC(=O)NCc2ccncc2)c2ccc(C)c(Cl)c2)cc1	·	·	·	·	·	–
COc1ccc(NC(=O)CN(C)C(=O)c2ccc(-c3cc(Cl)ccc3Cl)o2)cc1	·	·	·	·	·	–
CC(NC(=O)Nc1cccc([N+](=O)[O-])c1)(C(F)(F)F)C(F)(F)F	3.7µM	–	?	16µM	?	–

Compound activity deposited in PubChem BioAssay by National Center for Advancing Translational Sciences (NCATS).
